Consider 26 compounds from PubChem BioAssay (NCI).

About 83,000 compounds went through this panel and 20% of them were active in at least one assay; those are over-represented in the sample as a whole.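 How to read the values: 0–100, growth inhibition (40 = 60% inhibited); 0, no net growth; -100 to 0, cell death (-40 = 40% of starting cells died; -100 = all dead).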 A number with no mark means an inactive call. The source made the active and inactive calls. Rule for the calls: active = growth percent below 10; inactive = the rest.

What all share (assay): NCI-60 one-dose screen, 48 h (100 = growth as untreated, 0 = no growth, -100 = all killed)
Holding throughout (settings): 10 µM unless noted

Assay [1] concerns SR leukemia.
In assay [2] the test system is RPMI-8226 leukemia.
For assay [3], the system named is OVCAR-8 ovarian.
For assay [4], the system named is OVCAR-5 ovarian.
The test system of assay [5] is SK-OV-3 ovarian.
Assay [6] concerns IGROV1 ovarian.
The subject of assay [7] is OVCAR-3 ovarian.
The test system of assay [8] is HS 578T breast.
Assay [9] deals with NCI/ADR-RES ovarian.

As to `CC1CC2C3CCC4=CC(=O)CCC4(C)C3CCC2(C)C1(O)C(=O)CO` (centres undefined), the growth in assay [1] was 107%; in assay [2], 77.1%; in assay [3], 105%; in [4], 104%; in assay [5], 102%; in [6], 117%. Moreover, the growth is 132% in [7], 123% in assay [8] and 114% in assay [9].

Turning to `Cc1[nH]c(=S)[nH]c(=O)c1C`, the growth in [1] is 97.9%; in [2], 115%; in assay [3], 89.8%; in [4], 101%; in assay [5], 106%; in assay [6], 104%. Also, the growth in [7] was 118%; in assay [8], 123%; in assay [9] it was 105%.

As to `CCCCCCCCCCCCCCCCCC(=O)NCCNC(=O)CCCCCCCCCCCCCCCCC`, the growth was 0.967% (active) in [1]; 86.4% in assay [2]; 98.2% in assay [3]; 94.8% in [4]; 84.5% in assay [5]; 66.3% in assay [6]. The growth in assay [7] was 96.9%; in assay [8], 107%; in assay [9], 93.9%.

For `Cc1[nH]n(-c2ccccc2)c(=O)c1C=NC(=S)C(N)=S`, the growth in assay [1] was 89.9%; in [2], 94.6%; in assay [3] it was 99.9%; in assay [4], 109%; in assay [5], 96%; in [6], 112%. In addition, the figures for the growth in assay [7], in assay [8] and in [9] were 108%, 92.1% and 101%, respectively.

As to `O=Cc1ccc(Cl)c(Cl)c1`, the growth in assay [1] was 98%; in assay [2] it was 105%; in assay [3], 101%; in [4] it was 99.8%; in assay [5], 112%; in assay [6], 83.7%. The results for the growth in assay [7] and in assay [9] were 116% and 95.4%, respectively.

Turning to `CCNc1ncnc2[nH]ncc12`, the growth in assay [1] was 143%; in [2], 73.9%; in assay [3], 72.3%; in assay [4] it was 104%; in assay [5] it was 109%; in [6], 124%. Also, the values for the growth in assay [7], in [8] and in assay [9] were 112%, 109% and 105%, respectively.

In the case of `C=C1C(=O)C2CCN1CC2`, the growth in assay [1] was 26.1%; in assay [2], 93.8%; in assay [3], 110%; in assay [4], 99.6%; in assay [5], 105%; in assay [6] it was 122%. Moreover, the growth in assay [8] is 101%; in [9], 104%.

As for `C=CCNC(=S)N/C=C(/C(=O)c1ccccc1)c1ccccc1`, the growth in assay [1] is 95.4%; in assay [2] it was 101%; in [3] it was 117%; in assay [4], 97.7%; in assay [5], 110%; in assay [6] it was 106%. Moreover, the growth in [7] was 112%; in assay [8], 103%; in assay [9], 104%.

Regarding `Cc1ccc(NC(=S)N2CCOCC2)cc1C`, the growth in [1] was 108%; in assay [2] it was 102%; in assay [3], 104%; in assay [4] it was 102%; in assay [5] it was 97.9%; in assay [6], 103%. In addition, the values for the growth in assay [7], in assay [8] and in assay [9] were 104%, 94.7% and 110%, respectively.

On to `O=S(=O)(OCCOS(=O)(=O)c1ccccc1)c1ccccc1`, for which the growth in assay [1] is 93.7%; in assay [2] it was 100%; in [3], 97%; in assay [4], 111%; in assay [5] it was 96.3%; in assay [7] it was 94.3%. Also, the values for the growth in assay [8] and in [9] were 108% and 95.5%, respectively.

As for `CCN(CC)CCCC(C)NC(=S)N/N=C(\C)c1ccccn1` (centres undefined), the growth in [1] is 17.7%; in [2], 58.9%; in assay [3] it was 36.1%; in assay [4], 55.1%; in [5], 52.3%; in assay [6], 32.3%. Moreover, the results for the growth in assay [7] and in assay [8] were 51% and 92.6%, respectively.

Turning to `OCC1OC(n2ccc3c2ncn2ncnc32)C(O)C1O` (centres undefined), the growth in assay [1] was 20.6%; in assay [2], 60.7%; in assay [3] it was 6.1% (active); in [4] it was 30.2%; in assay [5], 58%; in assay [6], 53.4%. In addition, the growth in assay [7] is 28.9%; in assay [8], 65.2%.

For `Cc1ccc(C)c(CCO)c1`, the growth was 110% in assay [1]; 138% in assay [2]; 98.8% in assay [3]; 97% in assay [4]; 100% in assay [5]; 115% in assay [6]. For the same compound, the growth was 101% in assay [7], 105% in assay [8] and 102% in [9].

Take `CCCCCCCCCCCCCCCCOc1ccccc1NC(=O)CC(C)=O`: the growth in assay [1] is 107%; in assay [2] it was 64%; in [3], 113%; in assay [4], 102%; in [5], 111%; in [6], 88.4%. Besides, the growth in assay [7] and in [8] was 118% each time.

In the case of `CC(=O)NC(CCC(=O)c1ccccc1)C(=O)O` (centres undefined), the growth in assay [1] is 16.6%; in assay [2] it was 91.4%; in assay [3], 101%; in assay [4], 98.3%; in assay [5], 87.5%; in assay [6] it was 104%. In addition, the results for the growth in assay [7], in [8] and in assay [9] were 107%, 108% and 106%, respectively.

For `Cc1c(Cl)cccc1N=C=S`, the growth in [1] was 108%; in assay [2], 86.3%; in assay [3] it was 95.6%; in assay [4] it was 93.1%; in assay [5], 104%; in assay [6] it was 108%. For the same compound, the growth is 102% in assay [7], 109% in assay [8] and 89.3% in assay [9].

In the case of `O=C1NC(=O)C(c2ccccc2)O1` (centres undefined), the growth in [1] was 93.3%; in assay [2], 99.5%; in assay [3], 102%; in [4], 106%; in assay [5], 96.6%; in assay [6], 108%. For the same compound, the growth in assay [8] was 117%; in [9], 97.8%.

Consider `O=C(O)Cc1ccc(Cl)cc1`, for which the growth in [1] was 44.8%; in [2] it was 99.1%; in assay [3] it was 97.7%; in assay [4], 111%; in assay [5], 121%; in assay [7], 150%. Also, the growth in [8] was 99.6%; in [9], 109%.

Regarding `Nc1ccn(C2CC(N)C(CO)O2)c(=O)n1` (centres undefined), the growth in assay [1] was 54.5%; in assay [2], 31.5%; in assay [3] it was 45.6%; in assay [4] it was 108%; in assay [5] it was 69.6%; in assay [6], 87.1%. The growth in assay [7] was 115%; in assay [8], 114%.

In the case of `CCOC(=O)C(COS(C)(=O)=O)(COS(C)(=O)=O)C(=O)OCC`, the growth is 90.9% in [1]; 110% in assay [2]; 103% in assay [3]; 105% in [4]; 104% in assay [5]; 104% in assay [6]. Besides, the growth in [7] is 106%; in assay [8] it was 104%; in assay [9], 103%.

Take `C=CCc1cc(OC)c(O)c(OC)c1`: the growth was 87.1% in assay [1]; 97.6% in assay [2]; 103% in assay [3]; 96.8% in [4]; 103% in [5]; 113% in assay [6]. Moreover, the growth in assay [7] is 106%; in assay [8], 107%; in assay [9], 99.8%.

`O=[N+]([O-])c1ccc(-c2nc(N(CCO)CCO)c3ccccc3n2)o1`: the growth is 2.69% (active) in assay [1]; 4.26% (active) in [2]; 1.65% (active) in assay [3]; -5.6% (active) in [4]; -4.36% (active) in assay [5]; -34.3% (active) in [7]. Moreover, the growth is -41.8% (active) in [8] and 5.04% (active) in [9].

Consider `CC(=O)NNC(=S)N/C=C/c1c(C)ccc([N+](=O)[O-])c1[N+](=O)[O-]`, for which the growth in assay [1] was 92.9%; in [2], 103%; in assay [3], 102%; in assay [4] it was 99.3%; in [5], 105%; in assay [6] it was 109%. The growth in assay [7] was 103%; in assay [8], 108%; in assay [9], 97.9%.

Consider `C=CC(=O)OC1CCC(C(C)(C)CC)CC1` (centres undefined), for which the growth is 98.9% in [1]; 103% in assay [2]; 107% in assay [3]; 103% in assay [4]; 111% in assay [5]; 117% in assay [6]. The values for the growth in assay [7], in assay [8] and in assay [9] were 109%, 101% and 105%, respectively.

Consider `Cc1ccc(C)c(CN(C)C)c1O`, for which the growth in assay [1] was 118%; in [2], 121%; in assay [3] it was 98.2%; in assay [4], 102%; in assay [5] it was 107%; in assay [6], 110%. Also, the growth in [7] is 113%; in assay [8] it was 105%; in assay [9] it was 99.3%.

Turning to `Cc1onc(-c2c(F)cccc2Cl)c1-c1ncc(-c2ccc(Br)cc2)o1`, the growth in assay [1] is 13.7%; in assay [2], 22.6%; in assay [3], 38.3%; in [4], 70%; in assay [5], 66.1%; in assay [6], 36.8%. Further, the growth in assay [7] is 43.6%; in [8], 66.6%; in assay [9], 31.1%.
